Compounds without any hit were thinned out: in the full panel of roughly 83,000, 20% have a hit.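 Results are percent growth after 48 hours of single-concentration exposure. 100 means growth as in untreated cells, lower positive values show inhibition; negative values down to -100 show cell death.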 Unmarked numbers belong to inactive results. Calls of active or inactive are those of the source. How the source made its calls: active means growth percent below 10; inactive means the rest.

One test has as its system CAKI-1 renal. The test can be described thus: NCI-60 one-dose screen, 48 h (100 = growth as untreated, 0 = no growth, -100 = all killed). The following applies: 10 µM unless noted.
Turning to `Cc1ccc2c(n1)C(=O)C(Cl)=C(Nc1ccc(N3CCN(C)CC3)cc1)C2=O`, the growth was -100% (active). Same read-out and setting: then `c1cc2ccc1CNCCN1CCNCc3ccc(cc3)Oc3ccc(cc3)CNCCN(CCNCc3ccc(cc3)O2)CCNCc2ccc(cc2)Oc2ccc(cc2)CNCC1`, with 47.5%; and `Cc1ccc(-c2cn(C/C=C3\C=CN(S(=O)(=O)c4ccccc4)CC3)nn2)cc1`, with 76.5%. On the same count and under the same terms, the value for `CCCCCCCCN(CCCCCCCC)CC(O)c1ccc(Cl)c(C)c1Cl` (stereo unspecified) was 72.5%.

The subject of a further test is A498 renal. Described as above. Particulars: 10 µM unless noted.
With `N#C/C(C(=O)c1ccccc1)=C1/C(=O)Nc2ccc(F)cc21`, the growth is 81.1%. The same measure, in the same setting: then `C=C(C)[C@@H]1CC[C@]2(C(=O)NCCCN)CC[C@]3(C)[C@H](CC[C@@H]4[C@@]5(C)CC[C@H](O)C(C)(C)[C@@H]5CC[C@]43C)[C@@H]12`, with -44.8% [100 µM] (active). On the same count and under the same terms, the value for `O=C1/C(=C\c2cn(CC(O)CN3CCCCC3)c3ccccc23)c2ccccc2N1c1c(Cl)cccc1Cl` (stereo unspecified) was -96.3% (active); that for `COc1ccc(OC)c([N+](=O)[O-])c1C(=O)CNC(C)=O` was 94.1%. Same read-out and setting: then `Nc1cccc2c1C(=O)c1cccc(NC(=O)c3ccccc3)c1C2=O`, with 16.7%; and `CCNc1cc2c(cc1Br)-c1ccccc1C2=O`, with 93.4%; and `CCOc1cccc2c(NC(C)CCCN(CC)CC)c(C)cnc12` (stereo unspecified), with 97.7%. On to `COc1cc(/C=C/C(=O)/C=C/c2ccc(-n3ccnc3C)cc2)ccc1O`, for which the growth is 78.8%. On the same count and under the same terms, then `COc1cc(-c2nc(SCCC(C)C)nc(Nc3ccccc3)c2C#N)cc(OC)c1OC`, with 69.9%; and `CN(C)C(=S)Sc1ccc([N+](=O)[O-])cc1[N+](=O)[O-]`, with 80.5%; and `Nc1ccc(Cl)c([N+](=O)[O-])c1`, with 89.5%. The same measure, in the same setting: then `CCCCCCCCCCCCNC(=S)N/N=C/c1ccccc1O`, with 94.3%. On the same count and under the same terms, the value for `CC1(C)CC[C@]2(C(=O)OC(=O)[C@]34CCC(C)(C)C[C@@H]3C3=CC[C@@H]5[C@@]6(C)CCC(=O)C(C)(C)[C@@H]6CC[C@@]5(C)[C@]3(C)CC4)CC[C@]3(C)C(=CC[C@@H]4[C@@]5(C)CCC(=O)C(C)(C)[C@@H]5CC[C@]43C)[C@H]2C1` was 95.6% [100 µM]; that for `COc1cccc(-c2[nH]c(=S)ncc2C(=O)c2ccccc2)c1` was 75%.

On to `O=C(N=c1n(-c2ccccc2)nc2n1CCN2C1=NCCN1C(=O)c1ccc(Cl)cc1)c1ccc(Cl)cc1`, for which the growth was 73.7%. The same measure, in the same setting: then `COc1cc2c(=O)[nH]c3cc([N+](=O)[O-])ccc3c2cc1[N+](=O)[O-]`, with -2.09% (active); and `O=C(Nc1cccc2ccccc12)c1cc2ccccc2cc1O`, with -13.8% (active). On the same count and under the same terms, the value for `Cc1ccc(N)c(O)c1` was 50.7%; that for `CCOC(=O)CCC[P+](c1ccccc1)(c1ccccc1)c1ccccc1` was 86.3%.

`CCN(CC)c1cc(N)c(Cc2c(N)cc(N(CC)CC)cc2Cl)c(Cl)c1`: the growth is 76.7%. On the same count and under the same terms, the value for `CSc1nc(N)c(N=Nc2ccc(S(=O)(=O)Nc3nnc(C)s3)cc2)c(=O)[nH]1` was 97.7%; that for `CC1(C)C(=O)/C(=C\c2cccnc2)C[C@]2(C)[C@H]3CC[C@@H]4[C@H]5[C@H](C(=O)/C=C/c6cccnc6)CC[C@]5(C(=O)O)CC[C@@]4(C)[C@]3(C)CC[C@@H]12` was -77.5% [100 µM] (active). Still for that read-out and setting: the value for `N#CCCc1c[nH]c2ccccc12` was 103%; that for `C[C@@H]1C[C@H]2C(=O)O[C@@H](C)[C@H](NC(=O)[C@H](Cc3cc(F)cc(F)c3)NC(=O)Nc3ccc(C4CC4)cc3F)C(=O)N3CCC[C@H]3C(=O)N3CCCC[C@H]3C(=O)N[C@@H](C)C(=O)N2C1` was -5.24% (active). The same measure, in the same setting: then `CCN(CC)CCCC(C)Nc1c2ccc(C)cc2nc2ccc(OC)cc12` (stereo unspecified), with 70.2%; and `C#CCNC(=O)CC[C@]1(C)[C@H]2CC[C@@H]3[C@@H]([C@@](C)(O)CCC=C(C)C)CC[C@@]3(C)[C@]2(C)CC[C@H]1C(=C)C`, with 67.1% [100 µM]; and `CC1(C)CC[C@]2(C(=O)O)CC[C@]3(C)C(=CC[C@@H]4[C@@]5(C)C/C(=C/c6ccco6)C(=O)C(C)(C)[C@@H]5CC[C@]43C)[C@@H]2C1`, with -42.5% [100 µM] (active). On to `C=C(C)[C@@H]1CC[C@]2(C(=O)O)CC[C@]3(C)[C@H](CC[C@@H]4[C@@]5(C)C/C(=C/c6ccco6)C(=O)C(C)(C)[C@@H]5CC[C@]43C)[C@@H]12`, for which the growth was -58.5% [100 µM] (active). The same measure, in the same setting: then `C[n+]1cccc(NC(=O)c2ccc3ccc4ccc(C(=O)Nc5ccc[n+](C)c5)nc4c3n2)c1`, with 95.3%; and `Cc1ccc(S(=O)(=O)N/N=C2\CC3CCC2(C)C3(C)C)cc1` (stereo unspecified), with 105%; and `CCOC(=O)c1nn(C2CCCCO2)c2ccc(NC(=O)Cn3nnc4ccccc43)cc12` (stereo unspecified), with 85.8%.

Turning to `Cn1cc(-c2nnc(-c3cn(C)c4ncc(Br)cc34)o2)c2ccccc21`, the growth is 86.4%. On the same count and under the same terms, then `O=C(Nc1ccc(Oc2ccc(F)cc2)c(Cl)c1)c1cccnn1`, with 61.1%.

For `Cc1ccc2c(n1)C(=O)C(Cl)=C(Nc1ccc(N3CCN(C)CC3)cc1)C2=O`, the growth was 101%. Still for that read-out and setting: then `c1cc2ccc1CNCCN1CCNCc3ccc(cc3)Oc3ccc(cc3)CNCCN(CCNCc3ccc(cc3)O2)CCNCc2ccc(cc2)Oc2ccc(cc2)CNCC1`, with 48%; and `Cc1ccc(-c2cn(C/C=C3\C=CN(S(=O)(=O)c4ccccc4)CC3)nn2)cc1`, with 94.3%. Take `CCCCCCCCN(CCCCCCCC)CC(O)c1ccc(Cl)c(C)c1Cl` (stereo unspecified): the growth was 70.7%.

Source of the values: PubChem BioAssay (NCI).
